PubChem BioAssay

Assay: basal RPMI8226 mitochondrial membrane potential changes, profiling panel, cell-based, JC-1 fluorescence, 24 h, 100 nL compound (AID 1169); further: test concentration not given here
Conditions: RPMI8226 myeloma, JC-1 mitochondrial potential fluorescence, higher = more signal

Row | SMILES | z-score
1 | CO[C@H]1O[C@H](CO)[C@@H](OC(=O)Nc2ccc(C(F)(F)F)cc2)[C@H](OC(=O)Nc2ccc3c(c2)OCO3)[C@@H]1OC(=O)Nc1ccc2c(c1)OCO2 | -1.32
2 | COCCOC(=O)N1C(=O)[C@@]2(c3cc(C#Cc4ccc(OC)cc4)ccc31)[C@H](c1ccc(O)cc1)N1[C@H](c3ccccc3)[C@H](c3ccccc3)OC(=O)[C@H]1[C@@H]2C(=O)N1CCc2cc(OC)c(OC)cc2C1 | 0.188
3 | CCC(CC)C(O)C1C=CC2C(=O)NC(=O)C2N1Nc1ccccn1 (stereo not given) | -0.07
4 | CN1C(=O)C2C=CC(C(O)C3CC=CCC3)N(N(c3ccccc3)c3ccccc3)C2C1=O (stereo not given) | -0.23
5 | COc1cc2c(cc1OC)CN(C(=O)[C@H]1[C@@H]3C(=O)O[C@@H](c4ccccc4)[C@@H](c4ccccc4)N3[C@@H](c3ccc(O)cc3)[C@]13C(=O)Nc1ccc(C#CCCO)cc13)CC2 | -0.568
6 | CCN(CC)c1ccc(N2CC=CC34O[C@@H]5C=CCCOC(=O)C5[C@H]3C(=O)N(CCCCCCO)[C@@H]4C2=O)cc1 (stereo not given in full) | -0.197
7 | Cc1ccc(S[C@]2(C(=O)O)CC(=O)N(C(C)C)[C@@H]2c2ccc(CO)cc2I)cc1 | -0.527
8 | C=CCNC(=O)[C@H]1[C@@H]2C(=O)O[C@@H](c3ccccc3)[C@@H](c3ccccc3)N2[C@@H](c2ccccc2OCCO)[C@]12C(=O)Nc1ccc(C#CCCO)cc12 | -0.953
9 | C=C(CC1([C@@H](NP(=O)(c2ccccc2)c2ccccc2)[C@H]2C[C@@H]2CCCC)CC1)c1ccccc1 | -0.968
10 | O=C1C[C@@](C(=O)NCCN2CCOCC2)(c2ccc([N+](=O)[O-])cc2)[C@@H](c2ccc(CO)cc2)N1CC12CC3CC(CC(C3)C1)C2 | -0.893
11 | CC(C)[Si](C#Cc1ccc(Oc2ccccc2)cc1)(O[Si](C#Cc1ccc(Oc2ccccc2)cc1)(C(C)C)C(C)C)C(C)C | 0.0384
12 | O=C(NCCO)C1=C[C@H](Oc2ccccc2I)[C@@H](O)[C@H](N(Cc2ccco2)C(=O)Cc2ccccc2)C1 | -0.084
13 | COc1ccc(C#Cc2ccc3c(c2)[C@]2(C(=O)N3)[C@H](C(=O)Nc3nc4ccccc4s3)[C@H]3C(=O)O[C@H](c4ccccc4)[C@H](c4ccccc4)N3[C@@H]2c2ccc(O)cc2)cc1 | -1.02
14 | C=CCOC(=O)[C@H]1[C@@H]2C(=O)O[C@@H](c3ccccc3)[C@@H](c3ccccc3)N2[C@@H](c2ccc(OCCOC(=O)[C@@H]3C[C@@H]4C(=O)N[C@@H](CCCCNC(C)=O)C(=O)N4[C@@H]3c3ccc(O)cc3)cc2)[C@]12C(=O)Nc1ccccc12 | -0.611
15 | COC(=O)[C@H](Cc1ccccc1)N[C@@H](/C=C/C1CC1)[C@H](O)Cc1ccccc1 | -1.17
16 | CC(C)N1C(=O)[C@@]2(Cc3ccccc31)c1ccccc1C(=O)N(Cc1ccccc1Cl)[C@H]2c1ccc(CO)cc1 | 0.115
17 | COC(=O)c1c(CC[C@@H](CO)NC(=O)NCCn2cc(C3(O)CCCC3)nn2)oc(C(C)=O)c1C(=O)OC | 0.586
18 | Cc1ccc(S[C@]2(C(=O)NCCCN(C)C)CC(=O)N(Cc3cc(C(F)(F)F)cc(C(F)(F)F)c3)[C@@H]2c2ccc(CO)cc2)cc1 | 0.199

Row | SMILES | z-score
19 | CCOC(=O)C1=C[C@@H](C(C)(C)C)N(S(=O)(=O)c2ccc(C)cc2)[C@H]1c1ccc(F)cc1 | -1.03
20 | COc1cc2c(cc1OC)CN(C(=O)[C@H]1[C@@H]3C(=O)O[C@@H](c4ccccc4)[C@@H](c4ccccc4)N3[C@@H](c3ccc(O)cc3)[C@]13C(=O)Nc1ccccc13)CC2 | -0.542
21 | COC(=O)C(CC#Cc1ccc2c(c1)[C@]1(C(=O)N2)[C@H](c2ccc(OCCO)cc2)N2[C@H](c3ccccc3)[C@H](c3ccccc3)OC(=O)[C@H]2[C@@H]1C(=O)Nc1nc2ccccc2s1)C(=O)OC | -1.11
22 | COCCOC(=O)N1C(=O)[C@@]2(c3cc(C#CCCO)ccc31)[C@H](C(=O)N1CCCCCCC1)[C@H]1C(=O)O[C@H](c3ccccc3)[C@H](c3ccccc3)N1[C@@H]2c1ccc(OCCO)cc1 | -1.25
23 | C[N+](C)(C)CCCCCCNC(=O)[C@@H]1C[C@@H]2C(=O)N[C@@H](Cc3ccccc3)C(=O)N2[C@@H]1c1cccc(OCCO)c1 | -0.267
24 | CC(=O)n1cc(C(O)C2C=CC3C(=O)N(c4ccccc4)C(=O)C3N2Nc2ccc([N+](=O)[O-])cc2)c2ccccc21 (stereo not given) | -0.412
25 | COC(=O)[C@]1(CCC(=O)OC(C)(C)C)N=C(c2ccc(OCCCO)cc2)O[C@@H]1c1ccccc1CN=[N+]=[N-] | -1.16
26 | CC1CC/C=C\[C@H]2OC34C=CCN(Cc5ccccc5)C(=O)[C@H]3N(CCCO)C(=O)[C@@H]4C2C(=O)O1 (stereo not given in full) | -0.0499
27 | C=CC(=C)[C@H]1Oc2ccccc2S(=O)(=O)N2CCC[C@@H]12 | -0.295
28 | COCCOC(=O)N1C(=O)[C@@]2(c3cc(C#CC4(O)CCCCCC4)ccc31)[C@H](c1ccc(OCCO)cc1)N1[C@H](c3ccccc3)[C@H](c3ccccc3)OC(=O)[C@H]1[C@@H]2C(=O)N1CCN(c2ncccn2)CC1 | -0.266
29 | COc1ccc(CCNC(=O)[C@@]2(C)c3ccccc3C(=O)N(C(C)C)[C@H]2c2ccc(CO)cc2)cc1 | -0.0396
30 | CC1(C)C2C=C(C(O)C3C=CC4C(=O)NC(=O)C4N3Nc3ccc(Cl)cc3Cl)C[C@@H]1C2 (stereo not given in full) | -1.14
31 | O=C1N(Cc2ccccc2)c2ccccc2[C@@H]2OC(c3ccc(OCCCO)cc3)=N[C@]12CCS(=O)(=O)c1ccccc1 | -0.669
32 | COc1cc(COC(C)=O)ccc1OC(C)=O | -0.219
33 | O=C(OCc1ccccc1)C1=CCC2c3[nH]c4ccccc4c3C(=O)C1N2S(=O)(=O)c1ccccc1[N+](=O)[O-] (stereo not given) | -1.14
34 | O=C(NC1CC1)[C@@H]1c2ccccc2C(=O)N(Cc2ccccc2Cl)[C@H]1c1ccc(CO)cc1 | -0.566
35 | C[N+](C)(C)CCCCNC(=O)[C@H]1C[C@H]2C(=O)N3CCC[C@H]3C(=O)N2[C@H]1c1cccc(OCCO)c1 | -0.0988
